The text below walks through data of the supplement of paper PMC9477273.

The subject of the assay is DRIVER-selected RNA biosensor (aptazyme) pool. As to the kind of experiment: maximum fold change of ribozyme cleavage across biosensor pool versus no-compound control; higher = stronger biosensor response (ligand inhibits cleavage). The conditions noted are these: 10 µM. The protocol:
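CleaveSeq: a pool of resynthesized hammerhead-ribozyme RNA biosensors (sTRSV scaffold with randomized loops, 1,730 sequences) was T7-transcribed at 37 °C for 15-30 min with a single compound at 10 µM. Cleaved and uncleaved products were counted by NGS, and fold change of cleavage was computed against the DMSO-only condition. The value is the maximum fold change of cleavage over all biosensors in the pool. About 255 compounds were tested individually.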
The compound `CCOCCCNC(=O)/C(C#N)=C/c1c(Oc2ccc(Br)cc2)nc2ccccn2c1=O` had a maximum fold change of 3.31.
The compound `N#C/C(=Cc1c(Oc2ccc(cc2)C)nc2n(c1=O)cccc2)/C(=O)OC` yielded a maximum fold change of 5.19.
In turn, `O=C(NC1(C(F)(F)F)N=C(c2ccccc2)N(C2CCCCC2)C1=O)c1ccco1` (stereo not given) had a maximum fold change of 2.01.
As to `Cc1ccccc1-c1nnc(SCC(=O)N2CCC(C)CC2)o1`, the maximum fold change came to 1.91.
Next, `Cc1c(C(=O)NC2CCCCCC2)sc2ncnc(N3CCCCC3C)c12` (stereo not given): 2.58; `CC(C)NC(=O)C1(c2ccccc2)CCCC1`: 2.11.
`CC(=O)N1N=C(c2c(-c3ccccc3)c3cc(Cl)ccc3[nH]c2=O)CC1c1ccco1` (stereo not given) returned a maximum fold change of 6.87.
Regarding `Cc1ccc(-c2nc(CS(=O)(=O)CC(=O)NCCCN(C)Cc3ccccc3)c(C)o2)cc1`, the maximum fold change is 3.58.
Take `COCCNC(=O)/C(C#N)=C/c1c(Oc2ccccc2Cl)nc2ccccn2c1=O`: the maximum fold change worked out at 2.74.
`Cc1ccc(NC(=O)c2cc3c(=O)oc4ccccc4c3s2)nc1` showed a maximum fold change of 6.76.
`O=C1C2CC=C(Cl)CC2C(=O)N1CCO` (stereo not given): the maximum fold change came out at 3.4.
With `CC1CCN(S(=O)(=O)c2ccc3c(ccn3CC(=O)NCc3ccc(OC(C)C)cc3)c2)CC1`, the maximum fold change stood at 2.62.
`CCOc1cc(C(=O)C(=O)c2ccc(OC)c(OCC)c2)ccc1OC` registered a maximum fold change of 2.92.
`CN(Cc1ccccc1)C(=O)CCc1nc(CN2CCN(C(=O)c3noc4c3CCCC4)CC2)no1` gave a maximum fold change of 4.1.
The value for `COc1ccc(C=C2C(=O)c3ccccc3C2=O)cc1O` was 4.65.
In turn, `CCC(C)NC(=O)Cn1cc(C=O)c2ccccc21` (stereo not given) gave a maximum fold change of 4.38.
As to `Cc1ccc(C(=O)/C=C2\Nc3ccccc3NC2=O)cc1C`, the maximum fold change was 7.35.
As for `CCOC(=O)c1c(C)c(C(=O)N(CC)C2CCCCC2)c(C)n1C`, the maximum fold change worked out at 2.31.
`COc1cc(CNc2ncc(-c3ccccc3)n2C)cc(OC)c1OC`: the maximum fold change turned out to be 1.75.
`COc1ccccc1/C=C1N=C(c2ccc(Br)cc2)OC1=O` registered a maximum fold change of 2.7.
As for `NC(=O)c1nc2n(c1N)CCCCC2`, the maximum fold change turned out to be 2.43.
Next, `CC1CCN(c2ncnc3sc4c(c23)CCC(C)C4)CC1` (stereo not given): 3.18; `COc1ccc(-c2cn3c4ccccc4n(N)c3n2)cc1OC`: 3.73.
Next, `CC1CCN(CCCNC(=O)c2ccc(CS(=O)(=O)Cc3ccc(Cl)cc3)o2)CC1`: 2.2; `Cc1nc(NC(=N)NC(=O)CCN2C(=O)c3ccccc3C2=O)nc2ccccc12`: 8.2; `Cn1c(=O)[nH]c(=O)c2c1nc(NCCCn1ccnc1)n2CCCc1ccccc1`: 1.96.
Turning to `CN(CCCNC(=O)c1ccc(CS(=O)(=O)Cc2cccc(Cl)c2)o1)C1CCCCC1`, the maximum fold change amounted to 1.94.
For the compound `Cc1nn2c(-c3ccncc3)nnc2c2ccccc12`, the maximum fold change was 10.8.
The value for `N/C(=N\OC(=O)N1CCOCC1)c1cccnc1` was 3.37; that for `Cc1cc2c(c(=O)n1CCN(C)C)C(c1cccc(Br)c1)C(C#N)=C(N)O2` (stereo not given) was 2.39.
Take `COc1ccc(S(=O)Cc2ccc(C(=O)NC3CC3)o2)cc1` (stereo not given): the maximum fold change was found to be 2.4.
The value for `Cc1ccc(C(=O)N(Cc2ccccc2)c2ccccn2)cc1` was 2.65.
Turning to `CCc1nc2ccc(C(=O)NCCc3ccco3)cc2nc1CC`, the maximum fold change was 2.69.
`CC(C)CC(NC(=O)/C(=C/c1ccco1)NC(=O)c1ccc(Br)o1)C(=O)O` (stereo not given) displayed a maximum fold change of 1.98.
The value for `Cc1c(C(=O)NCc2ccccc2Cl)oc2c1-c1[nH]ncc1CC2` was 2.79; that for `Cc1ccc(CS(=O)Cc2ccc(C(=O)NC(C)C)o2)cc1` (stereo not given) was 1.84; that for `CCOCCCNC(=O)c1cc(C)nn1-c1ccccc1` was 2.81.
Next, `CCOC(=O)c1cc(-c2ccc(C)cc2)n(CC(=O)NC(C)CC)c1C` (stereo not given): 2.38; `Cc1c(C(=O)N2CCN(C)CC2)sc2ncnc(N3CCN(c4ccccn4)CC3)c12`: 2.67; `COCCNC(=O)c1ccc(CS(=O)Cc2ccc(Cl)cc2)o1` (stereo not given): 3.58.
